“And” between values parts separate entries of the source, which are not always exact repeats. Equal entries are not always repeated. Results filed as inconclusive are left out. The source made the active and inactive calls. Unless noted, calls follow the shape of the dose curve; as a rule, active = well fitted curve in the direction sought with a large enough effect; inconclusive = small, poorly fitted or top-dose-only effect, or another doubt; inactive = no such curve, though single readings can be large; an effect the other way counts as inactive or inconclusive.
Legend:
[1] = target: Lysosomal acid glucosylceramidase (Homo sapiens) (UniProt P04062); test: Glucocerebrosidase-p2 (AID 348; in the data active = potency below about 10 µM; also: potency is read from the fitted curve at half-maximal effect); conditions: purified GBA, blue fluorogenic substrate, 40 min
Sequence of Lysosomal acid glucosylceramidase (Homo sapiens) (P04062 whole entry, looked up): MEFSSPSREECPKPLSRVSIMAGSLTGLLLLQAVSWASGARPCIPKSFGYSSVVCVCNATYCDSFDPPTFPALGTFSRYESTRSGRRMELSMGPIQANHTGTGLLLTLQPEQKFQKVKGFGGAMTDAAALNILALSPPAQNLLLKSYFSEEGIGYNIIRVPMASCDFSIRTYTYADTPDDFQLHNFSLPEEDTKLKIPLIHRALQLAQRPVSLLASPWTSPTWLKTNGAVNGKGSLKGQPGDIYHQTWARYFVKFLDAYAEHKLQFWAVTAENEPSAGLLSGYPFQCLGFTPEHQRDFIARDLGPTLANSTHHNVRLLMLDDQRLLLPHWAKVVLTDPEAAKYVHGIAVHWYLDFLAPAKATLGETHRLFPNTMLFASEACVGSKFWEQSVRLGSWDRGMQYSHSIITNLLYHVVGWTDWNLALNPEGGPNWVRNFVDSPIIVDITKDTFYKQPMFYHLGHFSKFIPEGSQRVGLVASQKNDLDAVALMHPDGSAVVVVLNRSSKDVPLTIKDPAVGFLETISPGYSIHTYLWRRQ
How it was run: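 Compounds titrated from 0.6 nM upwards against 0.2 nM enzyme in pH 5.9 citric acid/KH2PO4, taurocholate, tween-20; blue fluorogenic substrate 80 uM, 40 min room temperature, stopped and read Ex 365/Em 440 for AC50.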

[2] = target: Cytochrome P450 1A2 (Homo sapiens) (UniProt P05177); test: p450-cyp1a2 (AID 410; calls by dose curve; also: potency is read from the fitted curve at half-maximal effect;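 as to activity change, negative = inhibition: -100% = full effect of reference inhibitor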); conditions: recombinant CYP1A2, luciferin-ME demethylation, luminescence; series mostly up to 57 µM
Sequence of Cytochrome P450 1A2 (Homo sapiens) (P05177 whole entry, looked up): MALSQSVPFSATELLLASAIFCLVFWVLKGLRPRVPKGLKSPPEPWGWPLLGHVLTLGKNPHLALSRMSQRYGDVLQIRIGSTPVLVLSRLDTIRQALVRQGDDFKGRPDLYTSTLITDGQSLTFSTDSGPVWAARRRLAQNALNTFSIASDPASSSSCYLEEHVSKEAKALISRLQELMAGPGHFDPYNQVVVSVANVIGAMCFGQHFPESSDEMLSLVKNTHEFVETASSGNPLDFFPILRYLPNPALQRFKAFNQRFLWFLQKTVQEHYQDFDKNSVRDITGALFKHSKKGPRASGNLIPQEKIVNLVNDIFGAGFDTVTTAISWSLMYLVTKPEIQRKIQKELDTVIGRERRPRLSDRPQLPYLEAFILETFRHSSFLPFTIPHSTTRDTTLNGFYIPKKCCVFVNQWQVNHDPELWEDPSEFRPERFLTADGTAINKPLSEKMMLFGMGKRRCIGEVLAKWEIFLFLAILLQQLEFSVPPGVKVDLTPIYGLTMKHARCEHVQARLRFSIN
How it was run: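 Luminescent readout of luciferin formed from Luciferin-ME by human CYP1A2; data normalized against complete inhibition by 57 uM furafylline. Enzyme 20nM, substrate 100uM at Km, 100mM KPO4 buffer, 60 min reaction at room temperature.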

[3] = NFAT Signaling Pathway (AID 444; active = well fitted curve in either direction with a large enough effect, not every such curve was filed as active;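 also: carbachol stimulus at about its EC50 of 1 µM final; % is scaled to controls: 0 for no effect and ±100 for the full control effect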); conditions: Jurkat NFAT-bla M1, carbachol, beta-lactamase ratio, 5 h; at 7.69 µM (top of the series) unless noted
How it was run: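 Jurkat cells with NFAT-driven β-lactamase reporter and co-expressed M1 receptor, stimulated with carbachol (final 1 uM, ~EC50), compound titration, 5 h at 37 °C. CCF4 loaded 1 h at RT; 460/530 nm ratio gave %activity and AC50.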

[4] = Stat Signaling Pathway (AID 446; active = well fitted curve in either direction with a large enough effect, not every such curve was filed as active;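 also: ME-180 cervical cancer cells given 40 pM IL-6 alongside compound; SIE-controlled beta-lactamase reporter measured as 460/530 nm FRET emission ratio; % is scaled to controls: 0 for no effect and ±100 for the full control effect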); conditions: ME-180 SIE beta-lactamase reporter, IL-6 stimulated, 5 h; at 7.69 µM (top of the series) unless noted
How it was run: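 Screening format detects activators and inhibitors alike: ME-180 SIE-bla cells stimulated at 40 pM IL-6 for 5 hrs with compound, then dual-emission beta-lactamase read at 405 nm excitation.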

[5] = target: Glucocorticoid receptor (Homo sapiens) (UniProt P04150); test: GR-GFP Redistribution (AID 450;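 active = compounds whose dose series gives a full or clear partial fitted curve of increased nuclear translocation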; also: potency is read from the fitted curve at half-maximal effect); conditions: U2OS GR-GFP nuclear translocation, laser cytometry, 2 h
Sequence of Glucocorticoid receptor (Homo sapiens) (P04150 whole entry, looked up, the tested form may be a part): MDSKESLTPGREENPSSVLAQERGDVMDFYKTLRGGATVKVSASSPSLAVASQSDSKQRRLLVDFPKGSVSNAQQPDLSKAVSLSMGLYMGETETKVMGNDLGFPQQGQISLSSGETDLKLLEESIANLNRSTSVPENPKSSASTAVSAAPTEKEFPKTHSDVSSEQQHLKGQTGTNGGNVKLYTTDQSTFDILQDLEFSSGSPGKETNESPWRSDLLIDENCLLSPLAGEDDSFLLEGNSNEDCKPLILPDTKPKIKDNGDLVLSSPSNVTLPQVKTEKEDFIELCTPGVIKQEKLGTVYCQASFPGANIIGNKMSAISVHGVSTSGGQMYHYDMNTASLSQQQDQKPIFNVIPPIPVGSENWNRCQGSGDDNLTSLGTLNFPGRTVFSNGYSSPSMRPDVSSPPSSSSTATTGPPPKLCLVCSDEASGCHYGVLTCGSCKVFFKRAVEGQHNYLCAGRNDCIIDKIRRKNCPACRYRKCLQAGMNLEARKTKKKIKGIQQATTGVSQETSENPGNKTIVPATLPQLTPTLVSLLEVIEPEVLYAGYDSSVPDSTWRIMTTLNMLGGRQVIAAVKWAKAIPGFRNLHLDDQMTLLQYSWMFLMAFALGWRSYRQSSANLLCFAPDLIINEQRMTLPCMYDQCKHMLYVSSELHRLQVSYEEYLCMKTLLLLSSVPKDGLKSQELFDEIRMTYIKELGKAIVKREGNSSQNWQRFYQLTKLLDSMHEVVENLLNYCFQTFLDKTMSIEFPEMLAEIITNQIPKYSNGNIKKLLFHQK

[6] = target: Glucocorticoid receptor (Homo sapiens) (UniProt P04150); test: GR-EFC Redistribution (AID 451; calls by dose curve; also: potency is read from the fitted curve at half-maximal effect); conditions: CHO-K1 GR-EFC translocation, beta-gal luminescence, 2 h
How it was run: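 CHO-K1 cells expressing nuclear EA and GR-ED fragments of b-gal; compounds titrated up to 46 uM final, 2 h at 37 C. GR nuclear translocation read as complemented b-gal luminescence after 1 h RT detection.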

[7] = target: Mitogen-activated protein kinase 10 (Mus musculus) (UniProt Q61831); test: JNK3 AlphaScreen Assay (AID 530; active = well fitted curve in either direction with a large enough effect, not every such curve was filed as active;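 also: kinase came from lysate of stimulated human HepG2 cells; signal reports phosphorylation of biotinylated GST-cJun 1-79 at Ser73 with 10 µM ATP; % is scaled to controls: 0 for no effect and ±100 for the full control effect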); conditions: JNK3 lysate, c-Jun phosphorylation; series mostly up to 57.1 µM
How it was run: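 Pre-activated (IL-1β/TNFα) JNK3 in HepG2 lysates phosphorylates biotin-GST-cJun(1-79), 10 uM ATP; anti-phospho-cJun(Ser73) AlphaScreen read at room temperature, pH 7.6 Tris buffer. Compounds pre-incubated 15 min as titrations.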

[8] = target: 3',5'-cyclic-AMP phosphodiesterase 4B (Homo sapiens) (UniProt Q07343); test: qHTS Assay for Inhibitors of PDE-IV (AID 607; active = well fitted activation curve with a large enough effect in the main read-out, with a control signal flat, not every such curve was filed as active; also: % of control where 0% means no effect); conditions: HEK293 ACTOne CNG channel cells, membrane potential fluorescence; series mostly up to 22.9 µM
Sequence of 3',5'-cyclic-AMP phosphodiesterase 4B (Homo sapiens) (Q07343 whole entry, looked up): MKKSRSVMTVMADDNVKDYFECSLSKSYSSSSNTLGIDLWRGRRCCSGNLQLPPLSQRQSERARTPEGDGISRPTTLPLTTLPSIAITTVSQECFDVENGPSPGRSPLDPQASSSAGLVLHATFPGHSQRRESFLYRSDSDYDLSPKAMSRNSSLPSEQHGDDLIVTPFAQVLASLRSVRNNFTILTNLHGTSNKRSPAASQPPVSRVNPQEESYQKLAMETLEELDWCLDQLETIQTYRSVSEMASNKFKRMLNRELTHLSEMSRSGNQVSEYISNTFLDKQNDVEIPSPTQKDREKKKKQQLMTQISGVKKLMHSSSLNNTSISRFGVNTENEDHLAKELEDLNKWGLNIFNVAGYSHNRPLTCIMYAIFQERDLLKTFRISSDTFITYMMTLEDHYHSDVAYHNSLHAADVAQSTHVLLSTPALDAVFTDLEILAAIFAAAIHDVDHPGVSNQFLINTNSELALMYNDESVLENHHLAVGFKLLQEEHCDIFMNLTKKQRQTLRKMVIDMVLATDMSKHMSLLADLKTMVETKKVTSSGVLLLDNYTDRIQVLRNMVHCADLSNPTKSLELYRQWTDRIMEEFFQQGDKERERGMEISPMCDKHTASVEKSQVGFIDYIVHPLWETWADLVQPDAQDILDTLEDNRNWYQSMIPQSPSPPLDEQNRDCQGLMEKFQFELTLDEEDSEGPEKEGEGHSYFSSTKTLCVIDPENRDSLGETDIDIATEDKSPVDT
How it was run: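 The readout is membrane depolarisation from a cAMP-sensing CNG channel, detected with a potential dye at ex 535/em 590. Cells were HEK293-derived (endogenous PDE-IV) at 1000 cells/well, titrated up to 22.9 uM final.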

[9] = target: Cytochrome P450 3A4 (Homo sapiens) (UniProt P08684); test: qHTS Assay for Activators of Cytochrome P450 3A4 (AID 885); conditions: recombinant CYP3A4, Luciferin-PPXE luminescence, 60 min; series mostly up to 57.1 µM; also: nearly all actives have a fitted effect of over 65% in size
Sequence of Cytochrome P450 3A4 (Homo sapiens) (P08684 whole entry, looked up): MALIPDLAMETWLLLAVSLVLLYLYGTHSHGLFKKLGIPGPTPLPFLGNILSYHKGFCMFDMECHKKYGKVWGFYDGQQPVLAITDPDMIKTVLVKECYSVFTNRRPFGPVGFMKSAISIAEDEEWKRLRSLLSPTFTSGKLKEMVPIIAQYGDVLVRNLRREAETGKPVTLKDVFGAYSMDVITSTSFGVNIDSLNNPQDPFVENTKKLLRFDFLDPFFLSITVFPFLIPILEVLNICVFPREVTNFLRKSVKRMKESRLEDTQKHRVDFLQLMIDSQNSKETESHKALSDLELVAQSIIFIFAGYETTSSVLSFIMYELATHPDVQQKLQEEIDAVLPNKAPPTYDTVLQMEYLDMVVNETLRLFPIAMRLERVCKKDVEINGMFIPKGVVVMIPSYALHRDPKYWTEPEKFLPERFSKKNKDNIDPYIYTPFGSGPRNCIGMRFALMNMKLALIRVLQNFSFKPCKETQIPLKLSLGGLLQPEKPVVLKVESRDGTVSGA
How it was run: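 Steps: enzyme/substrate mix dispensed; compound added, 10 min RT; NADPH regeneration solution added, 60 min RT; luciferin detection buffer stops reaction; 20 min later luminescence measured.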

[10] = qHTS Assay for Identification of Small Molecule Agonists for Hypoxia Response Element Signaling Pathway (AID 914; active = well fitted activation curve with a large enough effect in the signal ratio, with a control signal flat, not every such curve was filed as active; the % refers to the signal ratio; also: potency is read from the fitted curve at half-maximal effect; as to activation: % of control where 0% means no effect); conditions: ME-180 HRE-bla reporter, beta-lactamase ratio, CoCl2, 17 h; activation: stronger effect = higher value
How it was run: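 HRE-bla ME-180 cells, overnight plating in Opti-MEM with 0.5% dialyzed FBS; cpd titration + EC50 CoCl2, 17 h, 37 degrees Celsius; CCF4 2.5 h RT; 460/530 nm ratio; AC50.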

[11] = qHTS Assay for Lipid Storage Modulators (AID 1519; calls by dose curve); conditions: Drosophila S3 cells, BODIPY lipid droplet/cell ratio, laser cytometry, cells loaded with oleic acid
How it was run: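 Cells seeded at 5,000 per well were treated with compounds over a concentration series and loaded with oleic acid (400 uM, as added). Lipid droplet fluorescence (488 nm excitation, 500-530 nm channel) was read by laser-scanning cytometry and normalized to 20 uM Triacsin C.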

[12] = target: Ubiquitin carboxyl-terminal hydrolase 1 (Homo sapiens) (UniProt O94782); test: Inhibitors of USP1/UAF1: Pilot qHTS (AID 504865); conditions: purified USP1/UAF1, Ub-rhodamine cleavage fluorescence; series mostly up to 54.9 µM;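 also: rhodamine fluorescence freed from ubiquitin-rhodamine substrate followed over time; top concentration of the series differs between compounds; % is scaled to controls: 0 for no effect and ±100 for the full control effect; nearly all actives have a fitted effect of over 35% in size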
Sequence of Ubiquitin carboxyl-terminal hydrolase 1 (Homo sapiens) (O94782 whole entry, looked up): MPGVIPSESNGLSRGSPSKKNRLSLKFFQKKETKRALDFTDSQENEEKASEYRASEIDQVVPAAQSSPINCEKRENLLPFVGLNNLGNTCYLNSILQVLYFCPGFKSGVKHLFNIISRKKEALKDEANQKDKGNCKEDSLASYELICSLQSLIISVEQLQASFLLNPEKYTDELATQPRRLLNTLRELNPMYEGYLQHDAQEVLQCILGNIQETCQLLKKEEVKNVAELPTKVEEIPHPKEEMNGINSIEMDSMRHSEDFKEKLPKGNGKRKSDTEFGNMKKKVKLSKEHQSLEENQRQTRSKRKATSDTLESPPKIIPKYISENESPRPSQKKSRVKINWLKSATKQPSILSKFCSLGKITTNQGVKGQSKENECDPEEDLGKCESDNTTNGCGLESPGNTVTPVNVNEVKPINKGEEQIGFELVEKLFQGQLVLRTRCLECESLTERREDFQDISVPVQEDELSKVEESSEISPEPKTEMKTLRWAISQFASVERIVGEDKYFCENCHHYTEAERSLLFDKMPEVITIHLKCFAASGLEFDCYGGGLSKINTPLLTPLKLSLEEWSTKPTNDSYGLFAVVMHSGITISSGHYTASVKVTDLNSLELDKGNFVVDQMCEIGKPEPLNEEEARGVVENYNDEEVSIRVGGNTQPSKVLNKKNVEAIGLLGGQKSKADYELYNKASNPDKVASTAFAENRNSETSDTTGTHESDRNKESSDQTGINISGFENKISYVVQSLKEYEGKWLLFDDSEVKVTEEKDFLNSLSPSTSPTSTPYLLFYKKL
How it was run: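 1nM USP1/UAF1 + cpd, 15 min RT; start w/ Ub-Rho 150nM final; kinetic FL 480/540 nm, 6 reads q60 s. Buffer 50mM HEPES pH 7.8, 0.5mM EDTA, 1mM TCEP, 0.01% Tween-20, 0.1 mg/ml BSA.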

[13] = target: Cytochrome P450 3A4 (Homo sapiens) (UniProt P08684); test: qHTS Assay for Inhibitors and Substrates of Cytochrome P450 3A4 (AID 884); conditions: recombinant CYP3A4, Luciferin-PPXE luminescence; series mostly up to 57.1 µM; also: nearly all actives have a fitted effect of over 50% in size; also: potency is read from the fitted curve at half-maximal effect
How it was run: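 20 nM human CYP3A4 with 25 uM Luciferin-PPXE (at KM) in 200 mM KPO4, preincubated 10 min with compound; NADPH regeneration started a 60 min RT reaction. Luciferin detected by luminescence, normalized to 57 uM ketoconazole as full inhibition.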

[14] = Confirmation and Secondary Assay for Modulators of Hemoglobin Beta Chain Splicing at IVS2 654 locus (AID 910); conditions: HeLa EGFP-654 splicing reporter, GFP fluorescence, 48 h; series mostly up to 38.3 µM;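 also: HeLa cells stably carrying EGFP split by mutant beta-globin IVS2-654 intron; % of control where 0% means no effect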
How it was run: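 HeLa cells stably expressing EGFP interrupted by β-globin IVS2-654 intron, seeded overnight in Opti-MEM/2% FCS, then treated 2 days at 37 °C. Restored splicing read as total peak GFP intensity per well by laser scanning cytometry (488 nm excitation, 500–520 nm emission); 500 nM antisense PNA as control.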

[15] = Confirmation and Secondary Assay for Modulators of Hemoglobin Beta Chain Splicing at IVS2 705 locus (AID 930); conditions: HeLa EGFP-705 splicing reporter, GFP fluorescence, 48 h; series mostly up to 38.3 µM;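 also: HeLa cells stably expressing the EGFP-705 splicing reporter; GFP fluorescence per well restored by corrected splicing of the IVS2-705 intron in EGFP; % of control where 0% means no effect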
How it was run: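 Read-out: total peak GFP fluorescence per well (488 nm excitation, 500-520 nm emission) by laser-scanning cytometry. Cells: HeLa EGFP-705 splicing reporter, 2 days compound exposure in Optimem/2% FCS.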

[16] = target: Glutathione peroxidase 1 (Homo sapiens) (UniProt P07203); test: Primary qHTS Assay for Inhibitors of Recombinant Selenoprotein Glutathione Peroxidase 1 (GPX1) (AID 1845191); conditions: recombinant GPX1, GR-coupled NADPH fluorescence, 15 min; series mostly up to 48.8 µM; also: % is scaled to controls: 0 for no effect and ±100 for the full control effect; nearly all actives have a fitted effect of over 65% in size
Sequence of Glutathione peroxidase 1 (Homo sapiens) (P07203 whole entry, looked up): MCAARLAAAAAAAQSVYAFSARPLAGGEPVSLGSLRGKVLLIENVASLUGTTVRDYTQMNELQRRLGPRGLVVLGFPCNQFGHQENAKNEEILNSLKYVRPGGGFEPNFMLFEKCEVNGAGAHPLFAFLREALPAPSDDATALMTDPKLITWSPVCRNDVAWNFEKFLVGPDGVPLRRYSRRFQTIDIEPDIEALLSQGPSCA
How it was run: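 GR-coupled assay: compounds preincubated 30 min at room temperature with GPX1, then reaction started with CHP; final 10 nM GPX1, 1 mM GSH, 0.5 mM CHP, 0.5 mM NADPH, 100 nM GR, 0.01% BSA, pH 7.5 Tris buffer. NADPH fluorescence (340/450 nm) read at 0 and 15 min.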

[17] = AP1 Signaling Pathway (AID 357; active = well fitted curve in either direction with a large enough effect, not every such curve was filed as active;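 also: ME-180 reporter cells stimulated with EGF at its EC50 level; % is scaled to controls: 0 for no effect and ±100 for the full control effect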); conditions: ME-180 (cervical carcinoma) AP-1-bla reporter, EGF-induced, beta-lactamase ratio, 5 h; at 7.69 µM (top of the series) unless noted
How it was run: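 A ratiometric CCF4 readout (405 nm excitation; 460 and 530 nm emission) quantified AP-1-driven beta-lactamase in ME-180 cells after 5 h with compound and EC50 EGF; AC50 values were derived for activators and inhibitors.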

[18] = target: Cytochrome P450 2C19 (Homo sapiens) (UniProt P33261); test: qHTS Assay for Inhibitors and Substrates of Cytochrome P450 2C19 (AID 899); conditions: recombinant CYP2C19, luciferin-H EGE luminescence; series mostly up to 57.1 µM; also: potency is read from the fitted curve at half-maximal effect; nearly all actives have a fitted effect of over 60% in size
Sequence of Cytochrome P450 2C19 (Homo sapiens) (P33261 whole entry, looked up): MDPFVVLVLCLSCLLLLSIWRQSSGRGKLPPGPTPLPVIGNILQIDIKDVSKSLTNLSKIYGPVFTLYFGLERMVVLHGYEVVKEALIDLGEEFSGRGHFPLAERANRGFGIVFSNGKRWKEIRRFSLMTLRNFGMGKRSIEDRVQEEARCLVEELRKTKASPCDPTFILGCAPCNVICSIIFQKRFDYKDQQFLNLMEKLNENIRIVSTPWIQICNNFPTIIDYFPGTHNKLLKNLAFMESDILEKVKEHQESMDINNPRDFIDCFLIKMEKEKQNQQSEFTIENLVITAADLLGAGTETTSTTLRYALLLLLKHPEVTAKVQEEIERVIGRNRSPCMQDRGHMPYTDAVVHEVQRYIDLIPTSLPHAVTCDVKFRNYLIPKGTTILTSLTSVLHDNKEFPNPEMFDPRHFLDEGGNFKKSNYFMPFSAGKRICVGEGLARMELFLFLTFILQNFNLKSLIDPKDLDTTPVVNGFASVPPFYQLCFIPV
How it was run: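 Luminescent read-out of luciferin formed from Luciferin-H EGE (10uM, equal to KM). Enzyme 5nM in 50mM KPO4; compound added, 10 min at 37C, then NADPH regenerating system for 60 min at 37C. Full inhibition defined by 57uM ketoconazole.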

[19] = qHTS profiling for inhibitors of Plasmodium falciparum proliferation (AID 504749);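 also: 0% = DMSO vehicle and full inhibition = artemisinin control; nearly all actives have a fitted effect of over 60% in size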; conditions: P. falciparum in erythrocytes, SYBR Green DNA, 72 h, at 12.8 µM (top of the series)
How it was run: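 P. falciparum-infected erythrocytes (0.3% parasitemia, 2.5% hematocrit) incubated with compound 72 h at 37 C, 5% CO2. Parasite DNA detected by SYBR Green after lysis, overnight at room temperature; normalised to 0.29 uM artemisinin and DMSO.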

[20] = measured here: cell count channel max response
[21] = measured here: lipid channel max response

COc1ncc2nc(-c3cccs3)c(=O)n(C)c2n1
19.4%: max response [11, 20]
24.1%: max response [11, 21]
inactive: Potency [1] > 11.4 µM | activity change, negative = inhibition [3] 8.87% | activity, negative = inhibition [4] 20.2% | Potency [5] > 46 µM | Potency [6] > 46 µM | Potency [7] | Potency [8] | Potency [9] | activity change, negative = inhibition ([11]; at 57.5 µM (top of the series)) 6% | Potency [12]
active: Potency [2] 2 µM | Potency [10] 2.51 µM

C=C(NC(=O)C(=C)NC(=O)c1csc(C2=NC3c4csc(n4)C4NC(=O)c5csc(n5)C(C(C)(O)C(C)O)NC(=O)C5CSC(=N5)C(=CC)NC(=O)C(C(C)O)NC(=O)c5csc(n5)C3(CC2)NC(=O)C(C)NC(=O)C(=C)NC(=O)C(C)NC(=O)C(C(C)CC)NC2C=Cc3c(C(C)O)cc(nc3C2O)C(=O)OC4C)n1)C(N)=O (stereo not given)
27.8%: max response [11, 20]
5.44%: max response [11, 21]
inactive: Potency [13] | Potency [14] | outcome [15] | activity change, negative = inhibition ([11]; at 57.5 µM (top of the series)) -19.2% | outcome [16]

COc1ccccc1CNc1cc(-c2cccc(C#N)c2)ncn1
inactive: Potency [1] > 11.4 µM | activity change, negative = inhibition [17] -5.31% | activity change, negative = inhibition [3] 17.8% | activity, negative = inhibition [4] -0.867% | Potency [5] > 46 µM | Potency [6] > 46 µM | Potency [7] | Potency [9] | activity change, negative = inhibition ([11]; at 57.5 µM (top of the series)) 3.16% | Potency [12]
active: Potency [2] 3.98 µM
4.01%: max response [11, 20]
4.55%: max response [11, 21]

C=C[C@](C)(O)CCC=C(C)C
20.7%: max response [11, 21]
15.3%: max response [11, 20]
inactive: Potency [13] | Potency [14] | outcome [15] | activity change, negative = inhibition ([11]; at 57.5 µM (top of the series)) 3.04% | Potency [12]

COc1ccccc1CNc1ncnc2ccc(-c3cccc(C#N)c3)cc12
-3.32%: max response [11, 20]
-14.8%: max response [11, 21]
active: Potency [2] 0.251 µM | Potency [13] 7.94 µM | Potency [18] 5.01 µM
inactive: Potency [1] > 11.4 µM | activity change, negative = inhibition [3] -8.04% | activity, negative = inhibition [4] -17.5% | Potency [5] > 46 µM | Potency [6] > 46 µM | Potency [7] | Potency [9] | activity change, negative = inhibition ([11]; at 57.5 µM (top of the series)) -12.8% | Potency [12]

C[C@@H]1CCC[C@H](C)N1NC(=O)c1ccc(Cl)c(S(N)(=O)=O)c1
17.3%: max response [11, 20]
17%: max response [11, 21]
inactive: activity change, negative = inhibition [17] 2.6% [at 17.2 µM] and 10.6% [at 17.2 µM] | Potency [2] | activity change, negative = inhibition [3] 2.78% [at 17.2 µM] and -21.9% [at 17.2 µM] | activity, negative = inhibition [4] 9.09% [at 17.2 µM] and 21.6% [at 17.2 µM] | Potency [5] > 20.6 µM | Potency [6] > 20.6 µM | Potency [7] | activation [10] -10.1% and -0.309% | activity change, negative = inhibition ([11]; at 25.7 µM (top of the series)) 1.49% | Potency [12] | outcome [16] | activity, negative = inhibition ([19]; parasite line A) 12.8% | activity, negative = inhibition ([19]; parasite line B) 12%
